Experimental data taken from PubChem BioAssay.
The source made the active and inactive calls. Unless noted, no rule for the calls is given here.

Experiments:
[1] = system: XIP peptide (Xip251-270) binding; test: XIP fragment 251-270 binding compounds – biochemical, small-molecule microarray, fluorescence 635/667 nm, 0.1 µg/mL protein, primary screen (AID 1182); details: fluorescent protein binding, 635 nm, higher = more signal, called active from +8 up or from −8 down
XIP peptide (Xip251-270) = test: compounds binding XIP fragment 251-270 – biochemical, small-molecule microarray, fluorescence 635/667 nm, 0.5 µg/mL protein, primary screen (AID 1183); details: fluorescence 635 nm, higher = more signal
[2] = blood-stage malaria parasite viability loss – strain 3D7, DAPI fluorescence, 100 nL, primary screen (AID 1184);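 also: parasites grown inside human red blood cells in medium with human serum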; details: P. falciparum 3D7 growth, 3 d, higher = more signal
[3] = molecular target: Homeobox protein Hox-A13 (Mus musculus) (UniProt Q62424); test: disruptors of Hoxa13 oligonucleotide interaction – biochemical, fluorescence polarization, labeled oligonucleotide, primary screen (AID 1185); details: Hoxa13:DNA binding, 15 min, higher = more signal, called active from +8 up or from −8 down
[4] = blockers of DNA damage checkpoint Chk1 activation – imaging, HeLa, hydroxyurea, phospho-Chk1 antibody, percent positive cells, primary screen (AID 1186); details: hydroxyurea-induced phospho-Chk1 immunofluorescence imaging, higher = more signal
[5] = blockers of DNA damage checkpoint Chk1 activation – imaging, HeLa, hydroxyurea, phospho-Chk1 nuclear intensity, primary screen (AID 1187); details: hydroxyurea-induced phospho-Chk1 immunofluorescence imaging, higher = more signal

Sequence of Homeobox protein Hox-A13 (Mus musculus) (Q62424 whole entry, looked up): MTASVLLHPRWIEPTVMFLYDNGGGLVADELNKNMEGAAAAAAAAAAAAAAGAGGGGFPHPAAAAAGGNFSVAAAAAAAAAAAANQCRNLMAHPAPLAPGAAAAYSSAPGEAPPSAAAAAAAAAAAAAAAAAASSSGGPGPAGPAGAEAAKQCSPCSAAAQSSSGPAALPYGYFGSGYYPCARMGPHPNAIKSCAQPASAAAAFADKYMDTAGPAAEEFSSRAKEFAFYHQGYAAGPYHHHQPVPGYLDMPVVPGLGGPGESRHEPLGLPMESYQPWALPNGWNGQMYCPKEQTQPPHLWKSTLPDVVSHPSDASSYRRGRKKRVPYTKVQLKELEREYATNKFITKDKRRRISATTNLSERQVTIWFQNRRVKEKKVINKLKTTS

Row | Compound | composite z-score [1] | composite z-score (XIP peptide (Xip251-270)) | z-score [2] | z-score [3] | z-score [4] | z-score [5]
1 | CCCCN1CC=CC23O[C@@H]4C=CCOC(=O)[C@@H]4[C@H]2C(=O)N(CCCCCCO)[C@@H]3C1=O (some centres not stated) | 1.31 (inactive) | -1.46 | -0.198 | -4.53 (inactive) | -0.0344 (inactive) | -0.364 (inactive)
2 | COc1ccc(NC(=O)O[C@H]2[C@H](OC(=O)c3cc4ccccc4[nH]3)[C@@H](OC(=O)c3cc4ccccc4[nH]3)[C@@H](OC)O[C@@H]2CO)cc1 | 1.54 (inactive) | -0.135 | -2.16 | -3.86 (inactive) | -0.335 (inactive) | -0.331 (inactive)
3 | C=CC[C@@]1(C(=O)N2CCCCC2)N=C(c2ccc(OCCCO)cc2)O[C@@H]1c1ccccc1N=[N+]=[N-] | 0.195 (inactive) | 0.602 | -1.94 | -2.64 (inactive) | -0.679 (inactive) | -0.667 (inactive)
4 | CCOc1cc(C(O)C2C=CC3C(=O)N(c4ccccc4)C(=O)C3N2Nc2ccc(C(C)C)cc2)ccc1O (configuration not stated) | 0.429 (inactive) | 0.828 | -0.85 | -4.72 (inactive) | 0.415 (inactive) | 0.241 (inactive)
5 | C=CCC(OC(C)=O)[C@@H]1[C@@H](N(Cc2ccc(-c3ccccc3)cc2)C(=O)Cc2ccc(F)cc2)c2cc(OCCCO)ccc2N1C(=O)c1ccc2ccccc2c1 (some centres not stated) | -0.568 (inactive) | -0.245 | -2.17 | -1.35 (inactive) | 0.295 (inactive) | -0.009 (inactive)
6 | COc1ccc(C#Cc2ccc3c(c2)[C@]2(C(=O)N3)[C@H](c3ccc(O)cc3)N3[C@H](c4ccccc4)[C@H](c4ccccc4)OC(=O)[C@H]3[C@@H]2C(=O)N2CCc3cc(OC)c(OC)cc3C2)cc1 | 0.409 (inactive) | 0.465 | -2 | -1.17 (inactive) | -0.0377 (inactive) | -0.187 (inactive)
7 | COc1cc2c(cc1O)C(c1cccs1)N(Cc1ccc([N+](=O)[O-])o1)CC2 (configuration not stated) | 0.243 (inactive) | 0.947 | -0.316 | -6.24 (inactive) | -0.334 (inactive) | -0.445 (inactive)
8 | COCC(=C=CC[C@@H](O)c1ccc(OCCO)cc1)C[C@@H](O)c1ccccn1 | 1.51 (inactive) | -0.161 | 0.797 | -5.97 (inactive) | 0.117 (inactive) | 0.265 (inactive)
9 | O=C1NC(=O)C2C1C=CC(C(O)c1ccc(I)cc1)N2Nc1ccccn1 (configuration not stated) | 0.932 (inactive) | 0.457 | 1.04 | -1.85 (inactive) | 0.955 (inactive) | 0.534 (inactive)
10 | O=C1O[C@@H](c2ccccc2)[C@@H](c2ccccc2)N2[C@@H](c3ccccc3OCCO)[C@]3(C(=O)Nc4ccc(C#CC5(O)CCCCCC5)cc43)[C@@H](C(=O)N3CCN(c4ncccn4)CC3)[C@H]12 | -0.0661 (inactive) | 0.661 | -2.17 | -1.01 (inactive) | -0.0019 (inactive) | 0.451 (inactive)
11 | CCCC(=O)N(CCc1c[nH]c2ccccc12)[C@@H]1CC(C(=O)NCCO)=C[C@H](Oc2c(I)cc(CO)cc2OC)[C@H]1O | -0.131 (inactive) | 0.289 | -0.373 | -7.89 (inactive) | -1.51 (inactive) | -2.68 (inactive)
12 | CC(=O)NCCCC[C@@H]1NC(=O)[C@H]2C[C@@H](C(=O)O)[C@@H](c3ccc(O)cc3)N2C1=O | 1.01 (inactive) | 0.764 | -1.71 | 4.77 (inactive) | 0.402 (inactive) | 0.207 (inactive)
13 | CO[C@H]1O[C@H](CO)[C@@H](OC(=O)Nc2ccccc2)[C@@H]2OC(=O)[C@@H](Cc3ccc4ccccc4c3)C/C=C/C[C@H](Cc3ccc4ccccc4c3)C(=O)O[C@@H]12 | 1.97 (inactive) | 0.748 | -0.492 | -3.03 (inactive) | -0.956 (inactive) | -0.96 (inactive)
14 | COCCCNC(=O)[C@@]1(CCS(=O)(=O)c2ccccc2)N=C(c2ccc(OCCCO)cc2)O[C@H]1c1ccccc1N=[N+]=[N-] | 1.26 (inactive) | 0.839 | -2.72 | -3.94 (inactive) | -0.662 (inactive) | -0.624 (inactive)
15 | C[N+](C)(C)CCCCCCNC(=O)[C@H]1C[C@H]2C(=O)N[C@@H](Cc3ccccc3)C(=O)N2[C@H]1c1cccc(OCCO)c1 | 0.875 (inactive) | 0.817 | -0.463 | -5.91 (inactive) | 0.685 (inactive) | 0.484 (inactive)
16 | [N-]=[N+]=Nc1ccccc1C[C@]1(C(=O)N2CCCCC2)COC(c2ccc(OCCCO)cc2)=N1 | 1.98 (inactive) | 0.204 | -2.29 | -6.17 (inactive) | 0.118 (inactive) | -0.232 (inactive)
17 | COC(=O)[C@@]1(Cc2ccccc2)[C@H]2c3cc(C(=O)N(C)C)n(CCc4c[nH]c5ccc(O)cc45)c3C[C@H]2CN1C(=O)c1ccccc1 | 1.44 (inactive) | 0.818 | -1.59 | -5.16 (inactive) | -0.996 (inactive) | -0.844 (inactive)
18 | COCCOC(=O)N1C(=O)[C@@]2(c3ccccc31)[C@H](C(N)=O)[C@H]1C(=O)O[C@H](c3ccccc3)[C@H](c3ccccc3)N1[C@@H]2c1ccc(O)cc1 | -0.114 (inactive) | 0.726 | 0.373 | -4.73 (inactive) | -0.0504 (inactive) | -0.194 (inactive)
19 | OB1C=CCC(CCc2ccccc2)O1 (configuration not stated) | -1.15 (inactive) | 0.965 | -0.355 | -2.13 (inactive) | -0.591 (inactive) | -0.212 (inactive)
20 | CCN(CC)c1ccc(N2CC=CC34O[C@@H]5C=CCOC(=O)[C@@H]5[C@H]3C(=O)N(CCCCCCO)[C@@H]4C2=O)cc1 (some centres not stated) | 1.07 (inactive) | 0.659 | -0.897 | -5.54 (inactive) | 0.234 (inactive) | 0.722 (inactive)
21 | CCN(CC)c1ccc(N2CC=CC34O[C@@H]5/C=C\CCC(C)OC(=O)C5[C@H]3C(=O)N(CCCCCO)[C@@H]4C2=O)cc1 (some centres not stated) | -0.474 (inactive) | 0.102 | -0.0194 | -5.39 (inactive) | 0.489 (inactive) | 0.673 (inactive)
22 | CCOC(=O)C[C@H]1[C@H](OC(=O)c2ccc(-c3ccccc3)cc2)[C@@H](NC(=O)c2ccccc2)c2cc(OCCCO)ccc2N1C(=O)Cc1ccc(OC)cc1 | -0.11 (inactive) | -0.664 | -1.09 | -1.36 (inactive) | -0.0036 (inactive) | 0.16 (inactive)
